# Laboratory results published in PubChem BioAssay (NCATS).
# Records with an inconclusive call do not appear. A call without a number means that no potency is given here. Calls of active or inactive are those of the source. Calls come from the whole dose curve; as a rule, active = well fitted curve in the direction sought with a large enough effect; inconclusive = small, poorly fitted or top-dose-only effect, or another doubt; inactive = no such curve, though single readings can be large; an effect the other way counts as inactive or inconclusive.
# Assays:
# [1] = qHTS Screen of the MIPE 4.0 Collection Against Ewings Sarcoma (TC32) (AID 1259256); note: nearly all actives have a fitted effect of over 45% in size; note: potency is the fitted concentration of half-maximal effect
# In short: (§1)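 Here, cells in 5% FBS RPMI were exposed for two days (48 h) to compound dilutions added four hours after plating. ATP-based CellTiter-Glo luminescence measured viability, normalized to vehicle and no-cell blanks.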
# [2] = qHTS Screen of the MIPE 4.0 Collection Against Ewings Sarcoma (EW8) (AID 1259255); note: nearly all actives have a fitted effect of over 35% in size; note: potency is the fitted concentration of half-maximal effect
# In short: as §1
# [3] = qHTS assay to identify small molecule inhibitors of chordoma cells - UCH-1 (AID 1259355); note: nearly all actives have a fitted effect of over 55% in size
# In short: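 A 48hr growth-inhibition format: each drug tested at 15 concentrations together with added auranofin, camptothecin, doxorubicin, rubitecan and topotecan, with cell viability quantified as CellTiter-Glo luminescence.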
# [4] = Identifying Small Molecule Inhibitors of Pancreatic Cancer Stem Cells (SN12C, Adherent) (AID 1259358);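 note: cell survival measured after 48 h of compound exposure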
# In short: (§2)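 Luminescent ATP readout (CellTiter-Glo) quantifies surviving cells after a 48 h drug incubation. Normalization uses DMSO wells as no inhibition and media-only wells as full inhibition; bortezomib served as positive control.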
# [5] = Identifying Small Molecule Inhibitors of Pancreatic Cancer Stem Cells (Panc1, Adherent) (AID 1259362); conditions: Potency: viability; note: potency is the fitted concentration of half-maximal effect
# In short: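 Viability is scored by CellTiter-Glo luminescence 48 h after dosing, expressed as percent activity against vehicle and no-cell references. Spheroid formats rely on cells cultured 14 days in stem cell media beforehand.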
# [6] = Identifying Small Molecule Inhibitors of Pancreatic Cancer Stem Cells (A2780, Spheroid) (AID 1259357); conditions: Potency: A2780 spheroid viability;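 note: compound exposure lasted 48 h before the ATP luminescence read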
# In short: (§3)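 Spheroids grown 14 days in stem cell media on hydrogel-coated nonadherent plates; 2D lines seeded directly. Compounds added after 4 h attachment, 48 h at 37C, 5% CO2; CellTiter-Glo luminescence normalized to DMSO (no inhibition) and no-cell wells (full inhibition).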
# [7] = Identifying Small Molecule Inhibitors of Pancreatic Cancer Stem Cells (SN12C, Spheroid) (AID 1259360); conditions: Potency: SN12C spheroid viability; note: potency is the fitted concentration of half-maximal effect
# In short: as §3
# [8] = Identifying Small Molecule Inhibitors of Pancreatic Cancer Stem Cells (A278, Adherent) (AID 1259361); note: nearly all actives have a fitted effect of over 35% in size
# In short: as §2
# [9] = Identifying Small Molecule Inhibitors of Pancreatic Cancer Stem Cells (Panc1, Spheroid) (AID 1259359);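 note: compound exposure lasted 48 h before reading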
# In short: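 Cytotoxicity read by CellTiter-Glo luminescence after 48 h compound exposure at 37C; percent activity scaled between DMSO-treated cells and cell-free wells. Spheroid formats used cells pre-formed 14 days in stem cell media on hydrogel.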
compound,measurement,setting,value
c1ccc(CNc2nc(N3CCOc4ccccc43)nc3c2CCCC3)cc1,Potency,[1],inactive
CN1CC(=O)N2C(Cc3c([nH]c4ccccc34)[C@H]2c2ccc3c(c2)OCO3)C1=O (some centres not stated),Potency,[2],inactive
same,outcome,[3],inactive
O=C(Nc1cccc(Cl)c1)Nc1ncc(CCNc2ncnc3ccsc23)s1,Potency,[2],235 nM (active)
same,Potency,[4],inactive
same,Potency,[5],18700 nM (active)
FC(F)(F)c1ccc(C=Cc2nc(COc3ccc(CCCCn4ccnn4)cc3)co2)cc1,Potency,[1],33.2 nM (active)
COc1cc(N2CCN(C)CC2)ccc1Nc1nc(N)c(C(=O)c2c(Cl)cccc2Cl)s1,Potency,[1],10500 nM (active)
CNC(=O)c1c(-c2ccc(F)cc2)oc2cc(N(CCO)S(C)(=O)=O)c(C3CC3)cc12,Potency,[1],inactive
O=C1CN2Cc3c(ccc(Cl)c3Cl)N=C2N1,Potency,[1],23500 nM (active)
CC(=O)Nc1cccc(-n2c(=O)n(C3CC3)c(=O)c3c(Nc4ccc(I)cc4F)n(C)c(=O)c(C)c32)c1,Potency,[1],23500 nM (active)
same,Potency,[6],inactive
COc1cc2nccc(Oc3ccc(NC(=O)Nc4ccc(F)cc4F)c(F)c3)c2cc1OC,Potency,[1],6620 nM (active)
COc1nc(C)cnc1NS(=O)(=O)c1cccnc1-c1ccc(-c2nnco2)cc1,Potency,[1],inactive
same,Potency,[4],inactive
same,Potency,[7],inactive
same,IC50 (viability decrease),[8],inactive
same,Potency,[5],inactive
O=C(O)c1ccc(O)c2ncc(N3CCOCC3)cc12,Potency,[4],inactive
same,Potency,[7],inactive
same,Potency,[5],inactive
COc1c(C)cnc(Cn2cnc3c(Cl)nc(N)nc32)c1C,Potency,[1],132 nM (active)
same,Potency,[9],inactive
same,Potency,[7],264 nM (active)
same,IC50 (viability decrease),[8],93.5 nM (active)
same,Potency,[5],33.2 nM (active)
CCCCOCCOc1nc(-c2ccc(C(=O)O)c(F)c2)sc1C,Potency,[6],inactive
same,Potency,[4],inactive
same,Potency,[7],inactive
same,IC50 (viability decrease),[8],inactive
Cc1c(C(=O)Nc2ccc(N3C[C@@H](C)O[C@@H](C)C3)nc2)cccc1-c1ccc(OC(F)(F)F)cc1,Potency,[6],inactive
same,Potency,[4],inactive
